Hit rate of the full screen: of about 69,000 compounds, about 8,600 (12%) showed an effect of 50% or more. This is one part of a sample in which strong results are shown more often than they occur.

This test relates to Plasmodium berghei. Kind of test: Screen against P. berghei liver stage (PbLuc), transformed with Luciferase, at 10uM. The format is functional, HepG2. To be noted: tested at 10 uM.
For the compound `O=C(C1CC1)N1CC2(CCN(CC3CC3)CC2)c2cc(F)ccc21`, the INHIBITION came to -15.9%.
With `CCCn1nnc2c(sc3nc(N4CCOCC4)c4c(c32)CCC4)c1=O`, the INHIBITION was found to be 80.6%.
`Cc1cnn(CC2CCN(CC(O)Cn3cccn3)CC2)c1` (stereo not given): the INHIBITION is reported as 68.5%.
For the compound `CCC(=O)N1CCC[C@]2(C(=O)N(C)C)CN(c3ccccn3)C[C@@H]2C1`, the INHIBITION is 34.2%.
The same measure for `Cc1ccoc1C1=NNC(=CN2CCn3c(nnc3C3CC3)C2)O1`: 5.97%.
Consider `COCc1cc(N(C)Cc2ccccn2)nc(C(C)(C)C)n1`, for which the INHIBITION worked out at 27.7%.
Regarding `O=c1cc(-c2ccc(F)cc2)nc2n1CCCCC2`, the INHIBITION is 7.25%.
In the case of `O=C(c1cc(-c2cn[nH]c2)nc2ccc(F)cc12)N1CCSCC1` it was 51.8%; in that of `O=C(CO)N1CCC(F)(F)C2(CCN(c3ccccc3)C2)C1` (stereo not given), 31.4%; in that of `CN(C)S(=O)(=O)N1CCC(c2c(C(N)=O)sc3ccccc23)C1` (stereo not given), -11.4%.
`O=C(NCc1cc[nH]n1)N1CCN(c2ccccc2Cl)CC1`: the INHIBITION turned out to be 39.2%.
The same measure for `CCOC(=O)CCN(Cc1cccnc1)C(=O)c1cc(Cl)c[nH]1`: 57.5%; for `CC(C)(C)c1n[nH]cc1CNC1CCC(OCC(F)(F)F)CC1` (stereo not given): -18.5%; for `Cc1ccc(-n2ccnc2-c2cn(C3CCNCC3)nn2)c(Cl)c1`: 45.8%.
Consider `NS(=O)(=O)N1CCc2ccc(NC(=O)CC(F)(F)F)cc21`, for which the INHIBITION is reported as 63.3%.
In the case of `Cc1cnn(C2CN(Cc3noc(-c4ccccc4)n3)C2)c1` it was 8.77%.
The same measure for `CNC(=O)c1c(C)cccc1NCc1nnc(C2CC2)o1`: 24.3%.
On to `Cc1cccc(CN2C[C@@H]3COC[C@]3(CNC(=O)c3cccn3C)C2)n1`, for which the INHIBITION is -17.1%.
In the case of `COc1ccc(CN2C[C@@H]3OCCN(CC4CCCO4)[C@@H]3C2)cc1` (stereo not given in full) it was 27.9%; in that of `CN(C)C1CCN(C(=O)C2SCCc3ccccc32)CC1` (stereo not given), 19.2%; in that of `Cc1cccc(CN2CCC(c3nnsc3S(C)(=O)=O)CC2)c1`, 18.9%.
For the compound `Cc1cnn(CC2CCCN2C(=O)c2cc(O)nc3ccccc23)c1` (stereo not given), the INHIBITION was -29.8%.
The same measure for `CC1CCCN(Cc2ccc(CNC(=O)NCc3ccon3)cc2)C1` (stereo not given): -18.6%; for `Nc1cc(CCCNC(=O)NC2CCCC2)nn1-c1ccccc1`: -26.2%; for `CCOc1ccccc1OC1CCN(C(=O)c2csnn2)CC1`: 15.3%.
For the compound `CC(=O)N1CC2(CCCCN2Cc2ccc(Cl)cc2)Cc2ccccc21` (stereo not given), the INHIBITION was 59%.
In the case of `CN1CCN(c2ccc(Cl)cc2NC(=O)c2ccco2)CC1`, the INHIBITION is reported as 35.1%.
In the case of `O=C(NCC1CCCCC1)N1C[C@@H]2C[C@H](C(=O)N3CCOCC3)[C@H](C1)O2` it was 22.2%; in that of `Clc1cc(N2CCC(N3CCCC3)CC2)nc2[nH]ccc12`, 51.5%.
In the case of `CCc1ocnc1C(=O)N1CCOC(CCCC(C)C)C1` (stereo not given), the INHIBITION was found to be 12.8%.
For the compound `CC(C)CCC(C)NC(=O)CN1C=Nc2ccccc2S1(=O)=O` (stereo not given), the INHIBITION amounted to 12.7%.
In the case of `Cn1cc(C#N)c(=O)n(CC(O)c2ccccc2F)c1=O` (stereo not given), the INHIBITION stood at -4.185%.
With `Cc1ccc(N2CCC3(CCN(C(=O)c4ccccn4)CC3)CC2)nn1`, the INHIBITION is reported as 0.72%.
Turning to `NC(=O)C1CCN(C(=O)NC2CCc3cc(Cl)ccc32)CC1` (stereo not given), the INHIBITION was 18.4%.
Take `O=S(=O)(NCc1ccc(S(=O)(=O)N2CCCC2)s1)c1ccc(F)cc1Cl`: the INHIBITION amounted to 18.3%.
As for `Cc1ccc(S(=O)(=O)c2ncccc2CN2CCCCC2)cc1`, the INHIBITION is given as 45.2%.
The same measure for `CCOc1ncccc1CNC(=O)N1CCC(n2cncn2)CC1`: 11.4%.
The same measure for `O=C(NCCc1ccncc1)[C@@H]1CC[C@@H]2[C@@H](CCN2Cc2ccco2)O1`: 31.7%; for `COc1cc(C)nc(N2CCN(Cc3nccn3C)CC2)n1`: 41.4%; for `Cc1nnc2n1CCN(C(=O)c1ccn(-c3cccc(F)c3)n1)C2`: -1.15%.
For `CC(C(=O)NC1CCCCC1)N1CCc2[nH]nc(C(F)(F)F)c2C1` (stereo not given), the INHIBITION stood at -41.7%.
The same measure for `COc1nn(C)c2c1CCCN(C(=O)c1ccc[nH]1)C2`: -15.7%; for `Cc1ccc(CN2CC[C@H]3OCC[C@@]3(C(=O)N3CCCO3)C2)s1`: 23.3%.
The same measure for `COc1ccccc1N1CCC(CNCc2cccc(OC)c2OC)C1` (stereo not given): 59.4%; for `NCC1(c2cccc(Br)c2)CCOCC1`: -51.5%.
For `O=C1COC2(CCN(Cc3ccoc3)CC2)CN1c1ccsc1`, the INHIBITION is given as 52.9%.
Consider `Cn1cc(CN2CCCCC2c2ccc(-c3cnn(C)c3)nc2)cn1` (stereo not given), for which the INHIBITION is recorded as 25.8%.
For `CC(C)N(C)Cc1cc(=O)n2c(n1)CN(C(=O)c1ccc[nH]1)CCC2`, the INHIBITION is recorded as 26.7%.
The same measure for `COc1ncccc1C(=O)N1CCCC1c1nc(-c2ccccc2)no1` (stereo not given): 64.9%; for `CCN(CC)c1ccc(CNS(=O)(=O)C2CCOCC2)cc1F`: 62.9%; for `CCOc1c(Br)cc(/C=C/c2ncc(C(=O)O)s2)cc1OC`: -39.3%.
The same measure for `O=C1NC(C(=O)NCc2cccnc2Oc2ccc(F)cc2F)CO1` (stereo not given): 9.52%; for `Cc1nc(CNC(=O)c2cc(Cn3ccnc3C(C)C)[nH]n2)sc1C`: 37.9%; for `CC1CN(C)CCN1C(=O)NCCCn1ccnc1` (stereo not given): 60.1%.
In the case of `COc1c(CNC2CCOc3c(F)cccc32)c(C)nn1C` (stereo not given) it was 20%.

Source of the values: ChEMBL document CHEMBL4513216, “Probing the Open Global Health Chemical Diversity Library for Multistage-Active Starting Points for Next-Generation Antimalarials” (ACS Infect Dis, 2020).
